Shown are actives, neighbours in structure and some others; about 4% of the full set was active somewhere.
Mtb FBA inh = Mtb fructose-bisphosphate aldolase inhibition; purified M. tuberculosis FBA, fluorescence read-out; inhibition, % at 1 µM; actives 2.3% (n = 360,000); AID 588726; in the data active = inhibition above about 27%
RecA intein inh = blocks M. tuberculosis RecA intein splicing; cell-free RecA intein splicing, fluorescence; P9WHJ3; AID 2221; actives 0.75% (n = 290,000); inhibition, % (test concentration not listed); in the data active = inhibition above about 30%
Target sequence (P9WHJ3 whole entry, looked up): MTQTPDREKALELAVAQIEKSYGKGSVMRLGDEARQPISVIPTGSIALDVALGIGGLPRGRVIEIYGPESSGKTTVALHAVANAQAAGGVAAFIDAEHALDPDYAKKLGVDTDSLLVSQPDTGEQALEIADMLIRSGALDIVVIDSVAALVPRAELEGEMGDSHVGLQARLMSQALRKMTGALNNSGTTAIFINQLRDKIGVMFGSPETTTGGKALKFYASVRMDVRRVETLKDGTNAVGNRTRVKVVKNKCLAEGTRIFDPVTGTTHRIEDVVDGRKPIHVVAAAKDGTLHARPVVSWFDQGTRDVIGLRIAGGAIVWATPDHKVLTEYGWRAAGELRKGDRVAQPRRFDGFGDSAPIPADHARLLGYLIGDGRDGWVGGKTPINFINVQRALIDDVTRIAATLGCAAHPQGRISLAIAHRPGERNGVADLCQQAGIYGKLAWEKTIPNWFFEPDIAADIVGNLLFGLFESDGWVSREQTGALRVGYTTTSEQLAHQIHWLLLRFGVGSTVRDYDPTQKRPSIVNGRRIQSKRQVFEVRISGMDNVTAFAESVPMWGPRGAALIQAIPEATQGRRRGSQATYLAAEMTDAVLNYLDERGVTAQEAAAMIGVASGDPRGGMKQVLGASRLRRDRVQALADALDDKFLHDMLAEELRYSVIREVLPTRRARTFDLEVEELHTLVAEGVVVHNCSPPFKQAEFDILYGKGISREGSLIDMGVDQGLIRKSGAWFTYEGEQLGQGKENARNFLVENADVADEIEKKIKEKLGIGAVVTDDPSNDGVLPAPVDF
Mtb betalactam = beta-lactam sensitization of Mtb H37Rv | AID 434955 | actives 0.27% (n = 330,000) | M. tuberculosis H37Rv growth with meropenem, percent inhibition | inhibition, % at 25 µM; call rule not given here;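 note: growth measured after seven days incubation then overnight dye step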
Mtb UGM inh = Mtb UDP-galactopyranose mutase inhibition; inhibition, % at 10 µM; purified UGM, fluorescence polarization probe displacement; actives 0.06% (n = 320,000); P9WIQ1; in the data active = inhibition above about 10%, passing the limit was not always enough
Rv3671c protease = inhibits the M. tuberculosis serine protease Rv3671c; inhibition, % at 5.96 µM; actives 0.048% (n = 320,000); in the data active = inhibition above about 38%;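 note: extracellular domain of Rv3671c used as enzyme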
GDH-TPI counter = GDH-TPI coupled enzyme inhibition counter-screen | GDH-TPI coupled enzyme counterscreen, NADH absorbance | inhibition, % at 4.8 µM | actives 1.2% (n = 360,000); in the data active = inhibition above about 30%
Large screens that a line does not name were inactive.

Cn1c(C(=O)NCc2ccccn2)cc2c(=O)n3ccccc3nc21	Mtb FBA inh 196.3
O=C(NCc1ccco1)c1cc2nc(-c3ccc4c(c3)OCO4)cc(C(F)(F)F)n2n1	none
CCN(CC)CCn1c(-c2ccccc2)nc(=S)c2c1CC(C)(C)OC2	none
CCOc1ccc(NC(=S)N2CCN(S(C)(=O)=O)CC2)cc1	none (no result: Rv3671c protease)
C[C@H](CO)N1C[C@H](C)[C@@H](CN(C)C(=O)Nc2ccc3c(c2)OCO3)Oc2c(NC(=O)Nc3ccc(C(F)(F)F)cc3)cccc2C1=O	none (no result: RecA intein inh)
C/C(=N\Nc1ccc(Cl)c(C(=O)O)c1)c1cccc([N+](=O)[O-])c1	GDH-TPI counter 41.6
COC(=O)C1=CN(CC2CCCO2)C=C(C(=O)OC)C1c1ccccc1C(F)(F)F (stereo unspecified)	Mtb FBA inh 158 (no result: RecA intein inh)
COCCOC(=O)c1cc(C(=O)c2cc(F)ccc2O)coc1=N	GDH-TPI counter 37
O=C(c1cc2c(=O)n3ccccc3nc2s1)N1CCc2ccccc2C1	none (no result: Mtb FBA inh, Mtb UGM inh, GDH-TPI counter)
O=c1cccc2n1Cc1cc3ccccc3nc1-2	Mtb FBA inh active, GDH-TPI counter 32
CN(C)C(=O)CCc1ccc2c3c([nH]c2c1)[C@]1(C)[C@@H](C(=O)N2CCOCC2)C[C@H](CC(=O)NCCCn2ccnc2)C(=O)N1CC3	none (no result: RecA intein inh, Mtb betalactam, Mtb UGM inh, Rv3671c protease)
CC(CC(=O)Nc1nnc(CC(C)(C)C)s1)c1ccccc1 (stereo unspecified)	none
COc1cc2nc(N3CCN(C(=O)OCc4ccccc4)[C@H](C(=O)NC(C)(C)C)C3)nc(N)c2cc1OC	Mtb FBA inh 89 (no result: RecA intein inh, Mtb betalactam)
CC(NC(=O)c1cc2cc(Br)ccc2oc1=N)c1ccccc1 (stereo unspecified)	none
CC(=O)c1ccc(C(=O)N2CCc3c([nH]c4ccccc34)C2c2ccccn2)s1 (stereo unspecified)	none
Cc1cc(N2CCOCC2)ccc1/C=C1\NC(=O)N(CC(=O)Nc2ccc(F)cc2)C1=O	none
Clc1ccc2c(c1)C1OCCC1C(c1ccco1)N2 (stereo unspecified)	Mtb FBA inh 69.5
CCC1S/C(=N/N=C/c2cccs2)NC1=O (stereo unspecified)	none
O=C(CN1c2cccc3cccc(c23)S1(=O)=O)Nc1ccc(F)c(F)c1F	none (no result: RecA intein inh)
COc1ccc(Br)c(Cn2c(C)c(C(=O)NCc3ccc(F)cc3)sc2=O)c1	none (no result: RecA intein inh, Mtb betalactam, Mtb UGM inh, Rv3671c protease)
CC(C)(C)c1cc(C(=O)CCN2CCOCC2)cc(C(C)(C)C)c1O	RecA intein inh 30.4
COc1ccc(N(CCC#N)C(=O)/C(C#N)=C\c2cccs2)cc1	GDH-TPI counter 37
O=C(O)c1ccc(-n2c(=O)c3ccccc3c3ccccc3c2=O)cc1	RecA intein inh 31.8
O=C(/C=C/c1ccccc1Cl)Nc1cccnc1	none
COc1cc(/C=C(\C#N)C(=O)NCc2ccccc2)ccc1OCc1ccc(C(=O)O)cc1	GDH-TPI counter 59
CCOc1ccc(C2C(C#N)=C(N)Oc3n[nH]c(C)c32)cc1OC(=O)C1CC1 (stereo unspecified)	RecA intein inh 66
CC(C)C(=O)Nc1ccc2nn(-c3ccccc3)nc2c1	Mtb FBA inh active
C/C(=N\NC(=O)c1ccccc1O)c1c(O)n(C2CCCCC2)c(=O)[nH]c1=O	GDH-TPI counter 45.7
CC1(CC(=O)O)C(=O)N=C2C=CC=CN21 (stereo unspecified)	Mtb FBA inh 166.6 (no result: Mtb betalactam, Mtb UGM inh, Rv3671c protease)
CN(C)CCCn1c(N)c(S(=O)(=O)c2ccccc2)c2nc3ccccc3nc21	Mtb FBA inh 113.3
Cn1ncc(Cl)c1C(=O)N1CCN(S(=O)(=O)c2ccc(Cl)s2)CC1	none
COc1ccc(C(=O)NCCN2C(=O)S/C(=C\c3cccnc3)C2=O)c(OC)c1OC	GDH-TPI counter 33
CCOC(=O)/C(=N\Nc1ccccc1)S(=O)(=O)c1ccccc1	GDH-TPI counter 31.0
CCOC(=O)[C@@H]1[C@H]2COc3ccccc3[C@@H]2N2C(=O)N(c3cccc(C)c3)C(=O)[C@]12C	none
O=C(c1ccco1)N1CCN(c2nc(C3CC3)nc3sc4c(c23)CCCC4)CC1	RecA intein inh 38
Cc1ccc(NC(=O)CN2C(=O)N/C(=C\c3cccnc3)C2=O)cc1	none
CC(=O)N1CCN(C2=NC(=O)/C(=C/c3ccc(OS(=O)(=O)c4ccccc4)cc3)S2)CC1	GDH-TPI counter 31.5
CN(C)C(=O)c1cccc(-c2ccc3nncn3c2)c1	none (no result: RecA intein inh, Mtb betalactam, Mtb UGM inh, Rv3671c protease)
COC(=O)N/N=C/c1ccc(-c2cccc(Cl)c2)o1	GDH-TPI counter 30.8
CC(=O)N1CCN(c2nc(-c3ccco3)c3c(c2C#N)CC(C)(C)SC3)CC1	none
C=C1C(=O)OC2CC(C)C3C=CC(=O)C3(C)C(O)C12 (stereo unspecified)	none (no result: RecA intein inh, Mtb betalactam, Mtb UGM inh, Rv3671c protease)
